The nature of test [1]: NCI Yeast Anticancer Drug Screen. Data for the rad50 strain (AID 155).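 Further: 0% = growth of vehicle-only cultures of the same strain.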 Conditions: S. cerevisiae rad50 strain growth inhibition; at 50.0 µM; active compounds read high. The method in brief:
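Vehicle-treated cultures provide the reference for the growth inhibition reported for compound-exposed, repair-deficient yeast.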

Test [2] can be described thus: NCI Yeast Anticancer Drug Screen. Data for the mec2-1 strain (AID 157). Conditions: S. cerevisiae mec2-1 strain, at 50.0 µM, active compounds read high. In short, it runs like this:
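Cells of the genetically defined mec2-1 yeast strain are incubated with test compound. Inhibition of growth is calculated against vehicle-treated controls.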

Test [3] is described as follows: NCI Yeast Anticancer Drug Screen. Data for the sgs1 mgt1 strain (AID 161).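 Further: 0% = growth of cultures given vehicle only.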 Conditions: S. cerevisiae sgs1 mgt1 strain, at 50.0 µM, active compounds read high. In short, it runs like this:
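Test agents were incubated with a DNA-repair-mutant yeast strain. Growth was then read and compared against vehicle-treated controls.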

The nature of test [4]: NCI Yeast Anticancer Drug Screen. Data for the cln2 rad14 strain (AID 165).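 Further: 0% = growth equal to vehicle treated cultures.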 Conditions: S. cerevisiae cln2 rad14 strain, at 50.0 µM, active compounds read high. In short, it runs like this:
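The screen exposed genetically defined yeast (cln2 rad14) to test compounds and scored growth inhibition relative to vehicle-treated controls.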

Test [5] is described as follows: NCI Yeast Anticancer Drug Screen. Data for the bub3 strain (AID 167). Conditions: S. cerevisiae bub3 mutant strain, at 50.0 µM, active compounds read high. The method in brief:
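Mutant yeast screening strain plus compound; vehicle-treated cultures serve as the 0% inhibition reference.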

Test [6] can be described thus: NCI Yeast Anticancer Drug Screen. Data for the mlh1 rad18 strain (AID 175). Conditions: S. cerevisiae mlh1 rad18 strain growth inhibition; at 50.0 µM; active compounds read high. The method in brief: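 Compound-treated yeast growth, normalised to vehicle controls. Strain bears defined DNA repair mutations.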

Molecules are shown by their SMILES. The panel holds about 79,000 compounds, 15% with a hit somewhere; the sample as a whole holds those more often. A number with no mark means an inactive call. The source made the active and inactive calls. No stated cut-off is given here; in the data, active means growth inhibition above about 70%; inactive means the rest.

`COc1ccc(-c2nc3ccccc3c(=S)n2OC(C)=O)cc1`: the growth inhibition in test [1] was 68.5%; in test [2], 77.2% (active); in test [3], 82.1% (active); in test [4], 27.2%; in test [5] it was 90.2% (active); in test [6] it was 78.2% (active).
Turning to `N#CC1(C#N)C2CCCCC23OC(=N)C1(C#N)C(c1ccco1)O3` (stereo not given), the growth inhibition in test [1] was 15.8%; in test [2], 19.7%; in test [3] it was -29.2%; in test [4], -17.1%; in test [5], -41.5%; in test [6], -25.4%.
As to `Cc1ccc(OC2CC(n3cnc4ncnc(Cl)c43)OC2Oc2ccc(C)cc2)cc1` (stereo not given), the growth inhibition in test [1] was 21%; in test [2], 2.1%; in test [3] it was 13.9%; in test [4] it was 8.4%; in test [5] it was 13%; in test [6] it was -33.8%.
Consider `O=C1NC(N/N=C\c2ccccc2)=N/C1=C/c1ccc(Cl)cc1`, for which the growth inhibition in test [1] was 22.6%; in test [2], 0.75%; in test [3], 11.7%; in test [4] it was 17.8%; in test [5] it was 16.7%; in test [6], -1.85%.
On to `CCC(C)C1(O)OC2CC3(C)OC(=CC3=O)/C(C)=C\C3OC(=O)C1(C)C32` (stereo not given), for which the growth inhibition in test [1] was 7.65%; in test [2], -31.2%; in test [3] it was 37.5%; in test [4], 6.4%; in test [5], -20.1%; in test [6], -35.9%.
For the molecule `O=C(O)c1cc(C(=O)O)cc([N+](=O)[O-])c1`, the growth inhibition is -3.75% in test [1]; -5.9% in test [2]; 4.75% in test [3]; 0.25% in test [4]; 8.3% in test [5]; 7.35% in test [6].
As for `COc1cc2c3cc1Oc1c(OC)c(OC)cc4c1C(Cc1ccc(O)c(c1)-c1cc(ccc1OC)CC3N(C)CC2)N(C)CC4` (stereo not given), the growth inhibition is -1.25% in test [1]; -6.75% in test [2]; -2.15% in test [3]; 0.5% in test [4]; 8.85% in test [5]; -13.7% in test [6].
For `Cc1ccc(OCC2OC(n3cnc4nc(N)nc(Cl)c43)CC2Oc2ccc(C)cc2)cc1` (stereo not given), the growth inhibition in test [1] is 20.2%; in test [2] it was 28.4%; in test [3], 44.7%; in test [4] it was 46.5%; in test [5] it was 49.3%; in test [6] it was 2.6%.
With `N#CC(=S)Nc1ccc(F)cc1`, the growth inhibition was 20.2% in test [1]; 26.1% in test [2]; 30.7% in test [3]; -17.8% in test [4]; 10.9% in test [5]; -5.8% in test [6].
As for `OCc1ccccn1`, the growth inhibition in test [1] was -10.7%; in test [2], 3.45%; in test [3] it was -4.65%; in test [4], -0.25%; in test [5] it was -3.95%; in test [6], 16.7%.
On to `O=C1c2cccnc2-c2nccc3ccnc1c23`, for which the growth inhibition in test [1] is 75% (active); in test [2] it was 58.8%; in test [3], 63%; in test [4], 45.6%; in test [5], 57.5%; in test [6], -37.7%.
For `C=C(C)C1CC2(C)C(C)CC(OC(=O)/C(C)=C\C)CC2C(OC(=O)/C(C)=C\C)C1O` (stereo not given), the growth inhibition in test [1] was 31.2%; in test [2], -9.65%; in test [3] it was 31.2%; in test [4], -9.6%; in test [5] it was -1%; in test [6], -12.9%.
As for `O=C1c2ccccc2-c2c1c1ccccc1c(=O)n2-c1cccnc1`, the growth inhibition is 63.5% in test [1]; 6.95% in test [2]; 26.2% in test [3]; 32.3% in test [4]; 6% in test [5]; -9.05% in test [6].
On to `Clc1ccc(C2C3COc4ccccc4C3=NN2c2ccccc2)cc1` (stereo not given), for which the growth inhibition in test [1] was -26.1%; in test [2] it was -29.9%; in test [3], -14.8%; in test [4] it was 0.5%; in test [5], -29.5%; in test [6], -13.3%.
With `C[C@@H]1C[C@@H]2OC(=O)[C@]3(C)[C@H]2[C@@H](OC3(C)O)[C@]2(C)C(=O)C=C[C@@H]12` (stereo not given in full), the growth inhibition is -27.6% in test [1]; -45.6% in test [2]; -40.4% in test [3]; -12.7% in test [4]; -48.6% in test [5]; -35.5% in test [6].
As to `COc1cc(C)c2c(c1C=O)Oc1c(c(C)c(O)c3c1C(O)OC3=O)OC2=O` (stereo not given), the growth inhibition is 25.3% in test [1]; -7.65% in test [2]; 4.85% in test [3]; 25.6% in test [4]; -4.85% in test [5]; -60.3% in test [6].
For `CCOc1cc2c(cc1O)C=C[C@@H]1[C@@H]2CC[C@]2(C)[C@@H](O)CC[C@@H]12`, the growth inhibition is 33.8% in test [1]; 2.15% in test [2]; 53.8% in test [3]; 26.7% in test [4]; 18.7% in test [5]; 25.7% in test [6].
Turning to `COc1cc(Oc2c(C)c(Cl)c(OC)c(Cl)c2OC)c2c(c1Cl)COC2=O`, the growth inhibition was 28.5% in test [1]; -6.45% in test [2]; 15.6% in test [3]; 17.6% in test [4]; -5.75% in test [5]; 22.8% in test [6].
As to `COc1ccc(/C=c2\[nH]c3nc(=O)c(N4CCOCC4)c(N)n3c2=O)cc1`, the growth inhibition in test [1] was 0.9%; in test [2], -19.4%; in test [3], 1.6%; in test [4] it was -11.8%; in test [5], -26.1%; in test [6], -10.2%.
`Clc1ccc(C2NN=C3c4ccccc4OCC32)cc1` (stereo not given): the growth inhibition is -7.85% in test [1]; -24.1% in test [2]; -3% in test [3]; 7.85% in test [4]; 1.3% in test [5]; 17.2% in test [6].

The record behind these values is PubChem BioAssay (NCI).
